Screens from PubChem BioAssay.
Giardia FBPA inh: blocks Giardia fructose-bisphosphate aldolase activity | A8B2U2 | purified Giardia FBPA | Potency, µM (highest dose often 59.6 µM), inactives show top-dose activity, negative = inhibition, most hits filed as inhibitors | 290,000 tested, 0.71% active | AID 2451; also: potency is read from the fitted curve at half-maximal effect; nearly all actives have a fitted effect of over 55% in size
Target sequence (A8B2U2 whole entry, looked up): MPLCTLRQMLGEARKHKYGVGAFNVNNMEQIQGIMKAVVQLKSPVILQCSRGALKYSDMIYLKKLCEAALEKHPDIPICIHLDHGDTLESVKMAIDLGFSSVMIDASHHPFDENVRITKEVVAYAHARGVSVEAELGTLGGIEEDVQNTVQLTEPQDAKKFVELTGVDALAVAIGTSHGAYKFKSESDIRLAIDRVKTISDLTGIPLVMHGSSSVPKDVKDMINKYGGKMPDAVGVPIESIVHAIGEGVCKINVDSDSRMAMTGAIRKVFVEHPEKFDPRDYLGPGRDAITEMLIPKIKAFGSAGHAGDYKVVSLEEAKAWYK
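40 nM FBPA preincubated 10 min at RT with compound (up to 57.5 uM final), then substrate plus GAPDH/TPI/NAD/arsenate coupling and diaphorase/resazurin added. Fluorescence read after 20 min at RT, 525/598 nm.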
HCMV antiviral: blocks human cytomegalovirus replication; 410,000 tested, 4.5% active; HFF cells, HCMV-luciferase reporter, 72 h; hits give low values; AID 1259415; activity change, negative = inhibition, % at 57.5 µM; in the data active = activity change below about -60%; inconclusive = no clear call, values can overlap the other calls; inactive = above about -39%
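Screen run at 2 compound doses on HFFs infected with reporter HCMV, MOI 1 PFU/cell. Luciferase activity from cell lysates at 72 h post infection gave inhibition relative to buffer-only and Salinomycin wells.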
FMDV inh: blocks foot and mouth disease virus | FMDV antiviral cell-based qHTS | Potency, µM (titrated, usually from 57.9 µM), for inactives: top-dose activity change, negative = inhibition, actives largely listed as inhibitors | 410,000 tested, 1.2% active | AID 1159524; calls by dose curve; tested in HEK293T cells; also: read-out not given here; potency is read from the fitted curve at half-maximal effect; nearly all actives have a fitted effect of over 45% in size
RE007 growth inh: less growth of the S. pombe RE007 Vpr strain; Potency, µM (doses to about 92.2 µM), inactives show at the highest dose activity change, negative = less growth, actives largely listed as inhibitors; 360,000 tested, 0.21% active; AID 651644; S. pombe RE007 Vpr strain, BacTiter-Glo ATP luminescence, 24 h; active = well fitted falling curve with a large enough effect; inconclusive = small, poorly fitted or top-dose-only effect; inactive = no such curve, though single readings can be large or run the other way; also: potency is read from the fitted curve at half-maximal effect; nearly all actives have a fitted effect of over 50% in size
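Fission yeast strain RE007, carrying one chromosomally integrated HIV-1 vpr copy, was seeded at OD 0.01 in PMG+AL medium with 23 nL pinned compound. After 24 h at 30 °C and 99% humidity, viability was read by BacTiter-Glo luminescence.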
Tb PYK inh: T. brucei pyruvate kinase inhibition. TbPYK enzyme, Kinase-Glo Plus ATP luminescence, 45 min. 410,000 tested, 0.12% active. Q57TT1. Potency, µM (titrated, usually from 76.8 µM), for the others: top-dose activity, negative = inhibition, usual class: inhibitors; also: potency is read from the fitted curve at half-maximal effect; nearly all actives have a fitted effect of over 50% in size
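Glycolytic pyruvate kinase of T. brucei was incubated with substrate, test compound and 130 uM ADP for 45 minutes at room temperature. Luminescent Kinase-Glo Plus signal was measured after 10 minutes.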
Sm TGR inh: S. mansoni TGR enzyme inhibition; purified TGR, DTNB reduction, TNB absorbance 405 nm; AID 485364; 360,000 tested, 3% active; Q962Y6; Potency, µM (highest dose often 114 µM), inactives show top-dose activity change, negative = inhibition, actives largely listed as inhibitors; also: potency is read from the fitted curve at half-maximal effect; nearly all actives have a fitted effect of over 60% in size
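First, TGR (20 nM dispensed) and NADPH were mixed with compound. Second, a 15 min room-temperature incubation followed. Third, further NADPH and then DTNB were added to start the reaction. Finally, TNB absorbance was monitored kinetically.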
An asterisk follows results filed as active. Sampled rows, rich in hits. Any-hit rate of the full collection: about 7.7%. Unless noted, calls follow the shape of the dose curve; as a rule, active = well fitted curve in the direction sought with a large enough effect; inconclusive = small, poorly fitted or top-dose-only effect, or another doubt; inactive = no such curve, though single readings can be large; an effect the other way counts as inactive or inconclusive. % is scaled to controls: 0 for no effect and ±100 for the full control effect.

For Oc1ccc(CN2CCC(Cc3ccccc3)CC2)c2cccnc12 the results were Giardia FBPA inh -4.8%, HCMV antiviral -101.0*, FMDV inh inconclusive, RE007 growth inh -11.5%, Tb PYK inh -2.7% and Sm TGR inh 7.94µM*.
For CC(=O)c1sc(N/N=C\c2c(O)ccc3ccccc23)nc1C the results were HCMV antiviral -74.9*, FMDV inh -5.5%, RE007 growth inh 10.1% and Tb PYK inh 4.3%.
CCOC(=O)N1CCN(C2CC(=O)N(c3ccc(Cl)c(Cl)c3)C2=O)CC1 (stereo not given) was read as Giardia FBPA inh 2.5%, HCMV antiviral -19.5, FMDV inh -16.8%, RE007 growth inh 11.2µM*, Tb PYK inh -7.2% and Sm TGR inh 20µM*.
`CC(C)(C)c1ccc(C(=O)NCCc2csc3nc(-c4ccccc4F)nn23)cc1` gave HCMV antiviral -19.2, FMDV inh 6.6%, Tb PYK inh 0.8% and Sm TGR inh 0.8%.
`CCCN(CCc1cccs1)[C@H]1CCc2c(O)cccc2C1` gave Tb PYK inh -4.6%.
`CN(C)c1ncc2nc(-c3ccc(Cl)cc3)c(=O)n(C)c2n1` gave Giardia FBPA inh 7.0% and FMDV inh 30.7%.
For CC1CCN(C(=O)CSc2c3c(nc4cc(Cl)ccc24)CCCC3)CC1 the results were HCMV antiviral -9.5, FMDV inh inconclusive, Tb PYK inh -9.6% and Sm TGR inh -2.5%.
For Cn1c(-c2ccc(Br)o2)nc2ccccc21 the results were Giardia FBPA inh -11.1%, HCMV antiviral 89.7, FMDV inh 0.0%, RE007 growth inh inconclusive, Tb PYK inh inconclusive and Sm TGR inh 17.8µM*.
Screening Cn1c(=O)n(CC(=O)OCc2ccccc2)c(=O)c2c1nc1n2CCCN1C1CCCCC1 returned HCMV antiviral -33.5, FMDV inh 28.2µM*, RE007 growth inh 1.9% and Tb PYK inh 0.9%.
`O=C(CSc1nnc(-c2ccc(F)cc2)c2ccccc12)Nc1cccc(Cl)c1` gave Giardia FBPA inh 0.8%, HCMV antiviral -2.9, FMDV inh -26.2%, RE007 growth inh 4.4%, Tb PYK inh 0.0% and Sm TGR inh -5.6%.
CC(C)n1c(CN(C)Cc2ccccc2)nc2c1c(=O)n(C)c(=O)n2C was read as Giardia FBPA inh 6.6%, HCMV antiviral -88.9*, FMDV inh 17.8µM*, RE007 growth inh 11.1%, Tb PYK inh -1.2% and Sm TGR inh -26.4%.
`CCC(=O)N(Cc1cc2cc(OC)ccc2[nH]c1=O)c1ccccc1OC` gave HCMV antiviral -24.4, FMDV inh -7.6%, RE007 growth inh -7.2% and Tb PYK inh -10.9%.
Screening NC(=O)c1c(N)sc2c1CCCC2 returned Giardia FBPA inh inconclusive, HCMV antiviral 58.4, FMDV inh 6.6%, RE007 growth inh 13.6%, Tb PYK inh inconclusive and Sm TGR inh 12.6µM*.
Screening O=C(Nc1cc(F)ccc1F)N1CC(=O)N2[C@@H](CO)[C@H](c3ccc(Br)cc3)[C@@H]2C1 returned HCMV antiviral 3.7.
Screening COc1ccc(CN2CCOc3ccc(CN4CCN(CCO)CC4)cc3C2)c2ccccc12 returned FMDV inh -7.5%.
CC1=C(C(=O)OC2CCCC2)C(c2c(Cl)cccc2Cl)CC(=O)N1 (stereo not given) was read as HCMV antiviral inconclusive, FMDV inh -15.2%, Tb PYK inh 0.5% and Sm TGR inh -1.8%.
For Fc1ccc(-c2nnc(CSc3nnc4ccccn34)o2)cc1 the results were Giardia FBPA inh 3.8%, HCMV antiviral -0.7, FMDV inh 57.6%, RE007 growth inh -28.1%, Tb PYK inh 8.0% and Sm TGR inh -10.5%.
`CCOc1ccc(NC(=O)c2ccc(F)c(S(=O)(=O)NCc3ccc4c(c3)OCO4)c2)cc1` gave HCMV antiviral -81.2*, FMDV inh inconclusive, Tb PYK inh -4.6% and Sm TGR inh 3.6%.
Screening CCC1CO/C(=C(\C(Cl)=C(Cl)Cl)[N+](=O)[O-])N1 (stereo not given) returned Giardia FBPA inh -1.0%, HCMV antiviral -12.9, FMDV inh -20.8%, RE007 growth inh 13.1%, Tb PYK inh -0.8% and Sm TGR inh 8.91µM*.
Screening Cc1cc(O)c(C(=O)/C=C/c2ccc(Cl)cc2)c(=O)o1 returned Giardia FBPA inh -7.8%, HCMV antiviral 100.7, FMDV inh 25.1µM*, RE007 growth inh 1.1%, Tb PYK inh 6.1% and Sm TGR inh 25.1µM*.
Screening CCOc1ccc(NC(=O)Cc2ccccc2)c([N+](=O)[O-])c1 returned Giardia FBPA inh 5.5%, HCMV antiviral 4.5, FMDV inh 24.8%, RE007 growth inh -5.7%, Tb PYK inh 0.4% and Sm TGR inh 0.0%.
Screening CC(C)=C(NC(=O)c1ccccc1)C(=O)N1CCOCC1 returned Giardia FBPA inh 9.5%, HCMV antiviral -22.8, RE007 growth inh -3.7%, Tb PYK inh -2.4% and Sm TGR inh 3.8%.
`COc1cccc2sc(N(Cc3cccnc3)C(=O)c3ccc4c(c3)OCCO4)nc12` gave HCMV antiviral inconclusive, FMDV inh inconclusive, Tb PYK inh 2.7% and Sm TGR inh 1.0%.
For COC(=O)/C=C/c1ccccc1S(=O)(=O)N(Cc1ccccc1)Cc1ccco1 the results were Giardia FBPA inh -7.3%, HCMV antiviral -8.8, FMDV inh -10.0%, RE007 growth inh 9.8%, Tb PYK inh -14.9% and Sm TGR inh 17.8µM*.
For Cc1[nH]n(-c2ccccc2)c(=O)c1C(C[N+](=O)[O-])c1ccc(F)cc1 (stereo not given) the results were Giardia FBPA inh inconclusive, HCMV antiviral 13.6, FMDV inh -21.1%, RE007 growth inh inconclusive, Tb PYK inh 0.5% and Sm TGR inh -17.9%.
`COc1ccc(N2C(=O)NC3CC2(C)Oc2ccccc23)cc1OC` (stereo not given) gave Giardia FBPA inh 3.9%, HCMV antiviral -61.8*, FMDV inh -12.0%, RE007 growth inh 2.6%, Tb PYK inh -9.5% and Sm TGR inh 13.0%.
For O=C(Oc1c(-c2ccccc2)c(=O)n2c3c(cccc13)CC2)c1cccc([N+](=O)[O-])c1 the results were Giardia FBPA inh -1.3%, HCMV antiviral -72.3*, FMDV inh -11.7%, RE007 growth inh -15.8%, Tb PYK inh 3.3% and Sm TGR inh inconclusive.
